HepG2 viability – HepG2 cytotoxicity, counter-screen for TGF-b inhibitors; HepG2 CAGA-GFP viability, ATP luminescence, 18 h; Potency, µM (doses to about 46.1 µM), for the others: at the top dose activity change, negative = cytotoxicity, actives largely listed as cytotoxic; 410,000 tested, 0.76% active; AID 588856; also: potency is read from the fitted curve at half-maximal effect
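HepG2 CAGA-GFP cells (1000/well, DMEM with 1% FBS) received compound, then TGF-beta at 500 pg/mL final, and were incubated 18 hours at 37 degrees C. Viability was read by CellTiter-Glo luminescence. Media-only wells were set as complete cell-killing and DMSO as no toxicity.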
TDP1 block – TDP1 (human) enzyme inhibition. 350,000 tested, 0.28% active. recombinant TDP1, AlphaScreen DNA substrate cleavage. AID 485290. Potency, µM (top dose mostly 130 µM), for inactives: top-dose activity change, negative = inhibition, actives largely listed as inhibitors; also: potency is read from the fitted curve at half-maximal effect; % is scaled to controls: 0 for no effect and ±100 for the full control effect; nearly all actives have a fitted effect of over 40% in size
Target sequence (Q9NUW8 whole entry, looked up): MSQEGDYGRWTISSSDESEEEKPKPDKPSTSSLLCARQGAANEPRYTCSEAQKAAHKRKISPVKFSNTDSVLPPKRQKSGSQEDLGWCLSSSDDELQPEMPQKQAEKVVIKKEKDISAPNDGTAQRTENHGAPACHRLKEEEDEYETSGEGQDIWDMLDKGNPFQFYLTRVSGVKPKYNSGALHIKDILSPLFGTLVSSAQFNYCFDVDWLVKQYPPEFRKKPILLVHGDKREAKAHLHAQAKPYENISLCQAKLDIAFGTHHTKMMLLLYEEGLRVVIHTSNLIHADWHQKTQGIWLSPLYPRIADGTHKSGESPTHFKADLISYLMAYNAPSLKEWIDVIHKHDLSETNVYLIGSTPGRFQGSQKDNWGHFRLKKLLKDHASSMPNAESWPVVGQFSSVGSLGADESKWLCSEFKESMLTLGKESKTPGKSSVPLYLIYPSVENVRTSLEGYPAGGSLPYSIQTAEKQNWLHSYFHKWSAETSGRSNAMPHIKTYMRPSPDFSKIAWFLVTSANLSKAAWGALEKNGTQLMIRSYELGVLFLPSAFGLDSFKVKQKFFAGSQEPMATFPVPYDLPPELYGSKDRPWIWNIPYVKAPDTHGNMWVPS
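Recombinant human Tdp1 (E. coli-expressed, 1 nM final) preincubated with compounds 15 min at room temperature, then 5'-biotin/3'-phosphotyrosine-FITC DNA substrate (15 nM final) added for 5 min. AlphaScreen beads (10 ug/ml final) added 10 min; cleavage lowers signal.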
TGFb inhibitor – TGF-b pathway inhibition; Potency, µM (highest dose often 46.1 µM), inactives show at the top dose activity, negative = inhibition, usual class: inhibitors; HepG2 CAGA-GFP TGF-b/SMAD3 reporter, GFP fluorescence, 18 h; TGF-beta stimulated, 500 pg/mL final; 410,000 tested, 1.2% active; also: potency is read from the fitted curve at half-maximal effect; % is scaled to controls: 0 for no effect and ±100 for the full control effect; nearly all actives have a fitted effect of over 65% in size
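Cell-based qHTS in HEPG2 carrying a CAGA-GFP Smad reporter; compounds added before 500 pg/mL final TGF-beta, 18 h incubation at 37 degrees C, GFP fluorescence quantified per cell by imaging cytometry.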
TDP1 cell noCPT – qHTS for Inhibitors of human tyrosyl-DNA phosphodiesterase 1 (TDP1): qHTS in cells in absence of CPT | DT40 Tdp1-/- hTDP1 cells, no CPT, ATP luminescence, 48 h | Potency, µM (top dose mostly 46.2 µM), for the others: at the highest dose activity change, negative = growth inhibition, most hits filed as inhibitors | 420,000 tested, 15% active; also: potency is read from the fitted curve at half-maximal effect; % is scaled to controls: 0 for no effect and ±100 for the full control effect; nearly all actives have a fitted effect of over 55% in size
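Chicken DT40 Tdp1-/- cells stably complemented with human TDP1 were seeded at 400 cells/well with DMSO in place of 20 nM camptothecin. After compound pinning, cells grew at least 48 hr at 37 °C; viability read by CellTiter-Glo luminescence.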
DT40 TDP1 CPT – DT40-hTDP1 cell growth loss with CPT; chicken DT40 Tdp1-/-;hTDP1 cells + 20 nM CPT, ATP luminescence, 48 h; Potency, µM (series often up to 46.2 µM), for inactives: at the highest dose activity change, negative = growth inhibition, actives largely listed as inhibitors; 420,000 tested, 12% active; AID 686979; also: potency is read from the fitted curve at half-maximal effect; % is scaled to controls: 0 for no effect and ±100 for the full control effect; nearly all actives have a fitted effect of over 55% in size
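Chicken DT40 Tdp1-/- cells complemented with human TDP1, 400 cells/well, exposed to compounds plus 20 nM camptothecin for at least 48 h at 37 C; viability read as ATP content by CellTiter-Glo luminescence.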
IL-1B inflam inh – inflammasome signaling inhibition, IL-1 beta readout; 360,000 tested, 4.7% active; activity change, % at 57.5 µM; THP-1 LPS/ATP IL-1B secretion, AlphaLISA, 16 h; hits give low values; in the data active = activity change below about -50%; inconclusive = mostly about -30% to -49%; also: % is scaled to controls: 0 for no effect and ±100 for the full control effect
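Secreted IL-1B measured by AlphaLISA bead assay after 16 h compound exposure of THP-1 cells; compounds (final up to 57.5 uM) added 1 h before LPS (250 ng/mL) and ATP (1.25 mM) stimulation; lower signal means less secretion.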
Starred values were filed as active, the others as inactive; ? = inconclusive; · = no result given; ! = a repeat was not active; [ ] = dose if it differs, or a comment. Sampled rows, rich in hits. Any-hit rate of the full collection: about 19%. Unless noted, calls follow the shape of the dose curve; as a rule, active = well fitted curve in the direction sought with a large enough effect; inconclusive = small, poorly fitted or top-dose-only effect, or another doubt; inactive = no such curve, though single readings can be large; an effect the other way counts as inactive or inconclusive.

SMILES	HepG2 viability	TDP1 block	TGFb inhibitor	TDP1 cell noCPT	DT40 TDP1 CPT	IL-1B inflam inh
Cc1ccc(NC(=S)/N=C(\N)Nc2nc(C)c3ccccc3n2)cc1C	4%	1%	?	?	?	19
CN(C)c1ccc(-c2cc([C@H]3[C@@H]4C=CCC[C@@]4(C)C(=O)N3Cc3ccccc3)ccc2F)cc1	-20%	7%	-41%	23µM*	?	-15
C[C@](N)(COP(=O)(O)O)C(=O)O	·	11%	·	-9%	18%	·
C#CCOCCOCCOCCNc1nc(N2CCN(C(=O)CCCCCCCCCCNC(=O)[C@H](CCCCN)n3cc(CCO)nn3)CC2)nc(N2CCN(C(=O)CCCCCCCCCCNC(=O)[C@H](CCCCN)n3cc(CCCC(=O)O)nn3)CC2)n1	3%	3%	5%	-4%	-1%	?
COC(=O)c1scc(-c2ccc(C)cc2)c1S(=O)(=O)Nc1cccc(C(F)(F)F)c1	-33%	-3%	?	-22%	?	·
COc1ccc(NC(=O)c2cc3c(=O)n(Cc4ccco4)ccc3nc2C)c(OC)c1	-8%	5%	-25%	?	-17%	·
CCC/C(=C1/c2ccccc2C(=O)N1c1ccccc1)c1cnc(OC)nc1	-18%	3%	13µM*	-84%	?	-4
Cn1c(=O)c2[nH]c(-c3ccc(S(=O)(=O)O)cc3)nc2n(C)c1=O	-2%	6%[56.1 µM]	17%	-2%	6%	-9
CCCC1NC(=O)c2cc3ccccc3cc2-n2c1nc1cc(F)ccc1c2=O (configuration not stated)	-21%	·	-15%	21µM*	?	7
O=C(Cn1ncn2c(cc3sccc32)c1=O)NCCc1ccccc1	-14%	-4%	5%	-17%	12%	·
Cc1cccc(NC(=O)c2ccc3[nH]c(C)cc(=O)c3c2)c1	-3%	6%	16%	-21%	-2%	·
Cc1ccc(CS(=O)Cc2ccc(C(=O)N3CCN(c4cccc(C)c4C)CC3)o2)cc1 (configuration not stated)	-27%	·	-18%	21µM*	?	-22
O=C(Nc1cccnc1)c1ccco1	-26%	-1%	-2%	23µM*	?	-3
OCCN(CCO)c1nc(N2CCCCC2)c2nc(N(CCO)CCO)nc(N3CCCCC3)c2n1	-16%	5%	35%	15µM*!	4.6µM*	-18
Cc1cccc(N2C(=O)C3C4CC(=O)C(c5ccccc54)C3C2=O)c1C (configuration not stated)	-2%	8%	1%	29%	7%	4
COc1cccc(NC(=O)CN(C)C(=O)c2cccc(S(=O)(=O)N3CC4(C)CC3CC(C)(C)C4)c2)c1 (configuration not stated)	-21%	-5%	-13%	?	?	-18
CCOC(=O)[C@]12CCC=C1N(CCC1=CCCCC1)C(=O)[C@H](CC(=O)NCc1cccc(C(F)(F)F)c1)C2	·	·	·	21µM*	?	-21
CCn1c(=O)cc(SCC(=O)Nc2ccc(OC)c(OC)c2)c2ccccc21	-34%	5%	-3%	23µM*	18µM*	?
CCCCN(CC)CCNC(=O)Cn1cnc2sc(C)c(S(=O)(=O)N3CCN(c4ccccc4OC)CC3)c2c1=O	-1%	0%	?	?	?	·
CC(=O)c1ccc(S(=O)(=O)Nc2cccc(-c3ccc4nncn4n3)c2)cc1	-14%	-6%	-19%	-29%	6%	37
Cc1cc(CCNC=O)c(C)c2c1sc1ccccc12	8%	·	15%	0%	2%	?
COC(=O)CSc1n[nH]c(-c2cccnc2)n1	3%	0%	-8%	4%	-1%	18
Cc1cc2c(cc1C)NC(CC(=O)Nc1cccc(C)c1C)C(=O)N2 (configuration not stated)	-28%	2%[12.3 µM]	-27%	16µM*	15µM*	·
Cc1ccc(N(C)C(=O)Cn2nc(Cc3ccncc3)c3ccccc3c2=O)cc1C	-31%	1%	?	-25%	-27%	·
O=C(NCC(=O)N1CCOCC1)OCc1ccccc1	20%	·	3%	-10%	-10%	8
SMILES	HepG2 viability	TDP1 block	TGFb inhibitor	TDP1 cell noCPT	DT40 TDP1 CPT	IL-1B inflam inh
COc1ccc(-c2nc(N)nc(C(F)(F)F)c2-c2csc(C)n2)c(O)c1	3%	5%	6%	-9%	-4%	68
COCCCNc1ncnc2c1cnn2-c1ccc(F)cc1	0%	3%	0%	5.8µM*	5.2µM*	·
COc1cc(NS(=O)(=O)c2ccc3[nH]c4c(c3c2)CCCC4)cc(OC)c1OC	-45%	12%	?	0.58µM*	0.92µM*	·
CC12CCC(C(=O)N(c3nccs3)C1=O)C2(C)C (configuration not stated)	7%	·	8%	-24%	6%	10
NC(=S)N/N=C/c1c[nH]c2ccccc12	-11%	-1%	-17%	-6%	11%	0
Cc1cc(NC(=O)c2cnn(-c3ccccc3)c2-n2cccc2)ccc1Br	-1%	5%	2%	?	18µM*	·
O=C(c1ccc(N2CCCCC2)c([N+](=O)[O-])c1)N1CCOCC1	-2%	4%	0%	-13%	2%	-9
Cc1ccc(Cl)cc1NC(=O)[C@@H]1CCC(=O)N1C1OC(=O)c2ccccc21 (some centres not stated)	3%	·	-11%	-3%	8%	7
Cc1cccc(C)c1OCC(=O)Nc1cccc(S(=O)(=O)N2CCCCCC2)c1	0%	·	?	21µM*	21µM*	-5
O=C(NCCOc1ccccc1)C1=CC=CN2CCS(=O)(=O)N=C12	2%	-3%	10%	-3%	-11%	-4
CNC(=O)CCc1nc(-c2ccc(C(C)(C)C)cc2)no1	2%	1%	-3%	13µM*	?	0
Cc1cccc(Nc2cc(C)nc3nc(Cc4ccc(Cl)cc4)nn23)c1	-35%	7%	?	?	21µM*	·
O=C1/C(=C\c2ccc(O)cc2)SC(=S)N1Cc1ccccc1	-43%	6%	?	?	?	-96*
N#CC1=C(SCC(=O)Nc2ccccc2)NC(=O)CC1c1ccco1 (configuration not stated)	-25%	·	-9%	18µM*	7.3µM*	-7
COc1ccc(Oc2ncc3nc(C)c(=O)n(Cc4cccc(OC)c4)c3n2)cc1	·	·	·	-11%	-5%	·

High-throughput results: PubChem, National Center for Advancing Translational Sciences (NCATS)
